# Calls of active or inactive are those of the source.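 How the source made its calls: active means RAM network inhibition above 8.4% in each of two replicates, 3 SD over the compound average; inconclusive means above 8.4% inhibition in only one replicate; inactive means 8.4% inhibition or less in each replicate.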
# Assay: RAM signaling pathway blockade in yeast – S. cerevisiae, Pdr1DBD-CYC8 efflux-inhibited sensitized strain, primary screen (AID 1298);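 further: 0% = DMSO untreated cells without growth and 100% = 10 µM 1-NA-PP1 full growth; higher means more yeast growth rescued from 5-FOA killing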
# Details: S. cerevisiae cbk1-as DSE1-URA3 strain, 5-FOA growth OD615, 2 d; at 50 µM; hits give high values
row,SMILES,RAM network inhibition
1,Cc1ccc(C2/C(=C(/O)c3ccc(Br)cc3)C(=O)C(=O)N2Cc2ccco2)o1 (stereo unspecified),-1.74% (inactive)
2,C=CCN(C(=O)CN1CCOCC1)c1nc(C)c(-c2ccccc2)s1,0.88% (inactive)
3,CCOc1cccc(=O)c2c(C)n(Cc3ccco3)c(C)c12,-0.46% (inactive)
4,CCOc1ccc(N(CC(=O)Nc2ccc(C)cc2)S(=O)(=O)c2c(C)noc2C)cc1,4.04% (inactive)
5,CCCc1ccc(Oc2cn[nH]c2-c2ccc(O)cc2O)cc1,2.88% (inactive)
6,CCOC(=O)N1CCN(C(=O)C2CCN(Cc3nc(-c4ccccc4C)oc3C)CC2)CC1,1.63% (inactive)
7,Cc1cccc(NC(=O)CN2CCN(CC(=O)Nc3cccc(C)c3)CC2)c1,2.17% (inactive)
8,COc1ccc(-c2nc(CSCC(=O)N3CCC(C(N)=O)CC3)c(C)o2)cc1OC,-0.72% (inactive)
9,O=C1CC(c2ccco2)Sc2nc3ccccc3n21 (stereo unspecified),1.62% (inactive)
10,COc1cc(NC(=O)c2onc(C)c2Cl)c(OC)cc1Cl,3.23% (inactive)
11,C/C(=C1/SC(N2CCOCC2)=NC1=O)c1ccc(Br)cc1,0.72% (inactive)
12,COc1ccc(OC)c(C2=Nn3c(nnc3-c3ccncc3)SC2)c1,5.82% (inactive)
13,CCOc1ccc2nc(N3CCCC(C(=O)N4CCN(CC)CC4)C3)sc2c1 (stereo unspecified),2.01% (inactive)
14,O=C(Nc1nccs1)C12CC3CC(C1)CC(C(=O)Nc1nccs1)(C3)C2,2.5% (inactive)
15,O=C(NC1CCCCC1)N1CCCc2ccccc21,-1.17% (inactive)
16,COc1ccc(C(=O)OCCN2C(=O)c3ccccc3C2=O)cc1,7.05% (inactive)

# From PubChem BioAssay
